In the supplement of paper PMC6555819:

Key:
Experiment in all cases: PBM binding z-score (relative to random genomic background probes); higher = stronger binding; sequences stand for … in GC…GCGATTGACAGCGTAGAATGAAGG
[1] = tested on: RARb homodimer (NR concentration 270 nM)
In short: (§1)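 For binding z-scores, the reference was random background probes on custom Agilent 4×180K protein-binding microarrays. These arrays were incubated 1 h with ligand-free nuclear receptor dimers in PBS pH 7.4, 2% milk, 0.02% Triton X-100, 1 mM DTT, 0.2 mg/mL BSA and 0.4 mg/ml salmon testes DNA. Fluorescence was scanned after antibody detection of each partner (one per run) and regression-normalized.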

[2] = tested on: RARg:RXRa (NR concentration 270 nM, RXRa partner concentration 90 nM)
In short: as §1

[3] = tested on: RARg homodimer (NR concentration 270 nM)
In short: as §1

[4] = tested on: RXRa DBDmut IVT, anti-RXR (DBD mutation: RXRa K156A/R161A, NR concentration 90 nM)
In short: as §1

[5] = tested on: RXRa homodimer (NR concentration 180 nM)
In short: as §1

[6] = tested on: THRa:RXRa (NR concentration 90 nM, RXRa partner concentration 90 nM)
In short: as §1

[7] = tested on: THRa homodimer (NR concentration 90 nM)
In short: as §1

[8] = tested on: VDR homodimer (NR concentration 270 nM)
In short: as §1

Row | Sequence | PBM binding z-score [1] | PBM binding z-score [2] | PBM binding z-score [3] | PBM binding z-score [4] | PBM binding z-score [5] | PBM binding z-score [6] | PBM binding z-score [7] | PBM binding z-score [8]
1 | CCTGCTAGGCCATGGTCAGCTAATCTACAGTATG | 0.329 | -0.00744 | 0.586 | 0.152 | -0.245 | -0.0916 | -0.719 | -0.711
2 | AGAATGAGGTTTAGATCAGGGAAACAGAATACAT | -0.22 | -0.0854 | 0.196 | -0.146 | -0.129 | 0.678 | -0.242 | 0.0888
3 | TCTTGTAGATCACAGGTTAAGAAAGCCGAAGCCT | 0.0208 | 0.222 | 0.135 | 0.557 | 0.811 | 0.341 | -0.442 | -0.219
4 | TCTTGTAGATCAACAGTAGGTTAAGAAAGATCGA | -0.123 | 0.314 | 0.0764 | 0.88 | 0.463 | 0.12 | -0.482 | -0.281
5 | CCTCGGAGGATAGAAGGTCAGAGCTGTCCGCTTT | 2.9 | 2.17 | 2.05 | -0.11 | 1.52 | 1.66 | -0.386 | -0.101
6 | CCTACTGGGCCACGAAAGGTCATTAATTCAGTGA | 4.39 | 4.33 | 3.75 | 0.737 | 4.52 | 3.67 | 1.04 | 2.25
7 | ATATGTAGCTTACATCCGGGTCATTCAGGCTATG | 1.78 | 1.48 | 1.02 | 0.735 | 1.9 | 2.87 | 2.3 | 2.18
8 | GCTTATAGATCAAGGTTAAGAAAGACTAAGCTAA | 0.33 | 0.377 | 0.552 | 0.345 | 0.835 | 1.32 | 0.0443 | -0.265
9 | CTCGATAGGTCGTGCTCAGGTGAGTATACCAAAC | 1.07 | 2.26 | 1.2 | 0.506 | 1.29 | 2.86 | 0.582 | 0.0382
10 | CATAGTTGGTCAGGAGGTCACACACCGGATATGA | 4.18 | 5.09 | 4.47 | 0.639 | 4.6 | 3.46 | 2.32 | 3.09
11 | GCTAGTTGGTCAGTAAAAGATCACACACCGGTCG | 0.519 | 0.262 | 0.586 | -0.0346 | 0.0545 | -0.299 | -0.336 | -0.296
12 | ATCGAAGGGTCGTGAGGTGAGTATACAGAAAGGC | 2.09 | 3.05 | 2.55 | 0.87 | 3.4 | 2.84 | 1.51 | 0.783
13 | TCGAGTAGGGTAGGGGCATTCAGAATGGCGTCGA | 0.89 | -0.0257 | -0.315 | 0.328 | 0.411 | 0.763 | 0.794 | 0.663
14 | GGAACGAGGGCATTCGAGTTGATAGGATGGCGAT | 0.729 | 1.11 | 1.28 | 3.32 | 0.734 | 3.21 | -0.299 | 2.9
15 | CCAGACAGGTCAGAAGGTAACTCAGCCTCGATTA | 2.66 | 3.85 | 3.63 | 1.34 | 2.61 | 1.39 | 0.239 | 0.366
16 | GCTGCCAGGTCAGGTTGGTCAGCTAACGGGTACG | 2.65 | 2.55 | 3.29 | 0.47 | 1.5 | 2.51 | 1.16 | 0.33
17 | TCTTGTAGATCAACAGGAGGTTTAGAAAGATCGA | -0.821 | -0.145 | -0.083 | 0.348 | -0.0846 | -0.426 | -0.597 | -0.584
18 | TCGAGTAGGTTAGTCGGGGCTTTCAGCCAACATA | -0.364 | -0.483 | -0.728 | 0.169 | -0.346 | 1.11 | -0.892 | -0.862
19 | GCGACTGGGGCAAAGAAGGTTACCATAAGGTTGG | 1.92 | 1.19 | 1.02 | -0.00563 | 0.942 | 2.77 | 0.225 | 0.247

Row | Sequence | PBM binding z-score [1] | PBM binding z-score [2] | PBM binding z-score [3] | PBM binding z-score [4] | PBM binding z-score [5] | PBM binding z-score [6] | PBM binding z-score [7] | PBM binding z-score [8]
20 | TTACCAAGGTGAGCTGAGGACGTTGATCCAACTC | 0.308 | 0.112 | 0.436 | -0.741 | -0.041 | 4.53 | 1.6 | -0.0863
21 | CAAACTAGGTCACCGGAAGGTCACAGTCCGCATG | 5.72 | 8.31 | 7.76 | 2.19 | 6.67 | 4.49 | 3.69 | 3.04
22 | CGTCCAAGGTCAATGCTTGGTCAGTGAAAGCATT | 4.25 | 6.01 | 6.27 | 3.51 | 4.89 | 3.82 | 2.24 | 2.49
23 | CCTTACGGGTCACTCCAGGTTATACCATCGGAGT | 2.89 | 4.32 | 4.44 | 1.3 | 4.29 | 4.98 | 0.681 | 1.45
24 | ACTATTAGTTGAGACGAGCGCAACCGATAGGTTG | -0.567 | -0.546 | 0.138 | -0.188 | -0.211 | -0.381 | -0.708 | -0.0904
25 | ATATGTAGGTTACATCCGGGTCATTCAAGCTATG | 2.89 | 3.76 | 2.1 | 1.48 | 3.24 | 3.88 | 2.61 | 2.99
26 | CCGACTGGGGCAGAAAGATTACCATACCATCCGG | -0.533 | -0.183 | 0.217 | -0.916 | 0.0291 | -0.794 | -0.569 | -0.722
27 | ACTTACGGGTCAATGAGGTTATAGCACGCGTATA | 3.59 | 5.05 | 4.75 | 2.58 | 6.03 | 4.16 | 1.57 | 3.35
28 | CAAACTAGGTCACAGAGGTCAAAGTACGTGCGTA | 5.51 | 7.48 | 7.65 | 3.46 | 7.8 | 4.75 | 2.64 | 6.77
29 | GTACCAAGGTGAATAGGTCGGTGATGAGTAGGCG | 1.58 | 1.83 | 1.21 | -0.398 | 1.14 | 1.57 | 0.522 | 0.177
30 | TAGCCTAGGTCAGATCGGGCCAGTATACGCTATA | 2.17 | 2.61 | 3.1 | -0.634 | 1.44 | 4.09 | 0.0638 | -0.176
31 | TCTTGTAGATCAACAGGAGGTTAAGATAGATCGA | 0.539 | 1.16 | 0.391 | 0.496 | 1.04 | 0.854 | -0.513 | -0.27
32 | CGTACTGGGCCACGAAAGGTCATTGATTCAGTGA | 4.58 | 4.97 | 4.48 | 0.97 | 5.18 | 3.83 | 1.09 | 2.78
33 | ATCGAAAGGTCGACGAGGTGAGTATACACCGTTT | 3.04 | 4.03 | 3.9 | 1.38 | 4.46 | 3.84 | 0.669 | 0.929
34 | GGAACGAGGGCATTCGAGTTGATAGTATGGCGAT | 0.948 | 1.22 | 1.61 | 3.39 | 0.99 | 3.38 | 0.0512 | 3.37
35 | CGTCCCAGGTCAAAGGTCAGTGAAGAGATGACGG | 5.2 | 7.98 | 7.02 | 2.62 | 9.93 | 4.99 | 2.8 | 2.7
36 | ACTAGTTGGTCAGCTGAGGTCACACATAATTCGG | 4.45 | 4.1 | 4.13 | 1.13 | 3.93 | 4.88 | 5.2 | 3.19
37 | CAAACTAGGTCAGGAGGTCAAAGTCCGCTTCCCG | 5.3 | 6.99 | 5.98 | 2.11 | 5.81 | 3.97 | 2.52 | 3.61
38 | TAGCCTAGGTCATTCAGGGTCCAGTATAGAAAGC | 3.02 | 4.74 | 4.16 | 2 | 3.11 | 4.2 | 0.899 | 2.74

Row | Sequence | PBM binding z-score [1] | PBM binding z-score [2] | PBM binding z-score [3] | PBM binding z-score [4] | PBM binding z-score [5] | PBM binding z-score [6] | PBM binding z-score [7] | PBM binding z-score [8]
39 | ATCTCTAGGTAAGACTCAGTTCAGAGAAGAACGC | 0.397 | 0.254 | 0.549 | 0.3 | -0.0317 | 0.761 | 0.645 | 1.12
40 | ACTAGTTGGTCAGCTGAGGTCACTCACAATTCGG | 4.24 | 3.48 | 3.38 | 1.11 | 3.13 | 4.98 | 4.9 | 2.68
41 | TTACCAAGGTGAGCTGAGGTCGTAGATCCAACTC | 1.66 | 1.5 | 1.13 | -0.577 | 1.72 | 4.78 | 1.9 | 0.82
42 | CAAACTAGGTCAAGAGGACAAAGTCCGCTTCCCG | 3.78 | 4.36 | 5.19 | 1.45 | 2.74 | 3 | 1.29 | 0.916
43 | GGAACGAGGGCAGAGTTGATAGCATCTGTCGACG | 0.448 | 0.934 | 1.12 | 1.49 | 0.588 | 0.324 | -0.629 | 0.314
44 | ACTTACGGGTCAACGAGGTTATAACACGCGTATA | 3.71 | 5.74 | 5.07 | 3.22 | 6.33 | 4.34 | 1.32 | 4.13
45 | ATACCAAGGTGATCGTGAGGTCGTTGACACTAAC | 1.85 | 2.27 | 0.855 | 0.311 | 1.56 | 3.63 | 2.59 | 2.93
46 | GCATATAGGTAATACAAGGTGAATGTCCGATTGT | 0.685 | 0.413 | 0.66 | 0.0909 | 0.689 | 4.18 | 0.928 | -0.178
47 | ATCTTTAGGTAAGACTCAGTTCAGTGAAGAACGC | 0.715 | 0.526 | 0.533 | 0.843 | 0.131 | 1.28 | 0.881 | 1.44
48 | GCGACTGGGGCGTCAGCAGGTTACCATAACTTAA | 0.457 | 0.162 | -0.368 | -0.119 | 0.154 | 0.661 | -0.199 | -0.488
49 | CCAGAGAGGTGAAAGGTAACTCAGTCTGGTACGC | 1.42 | 2.57 | 1.44 | 0.39 | 3.56 | 2.1 | 0.391 | 0.0875
50 | CCTACTTGGCCATTCAGAGGTCATTGATCATATG | 3.93 | 3.64 | 2.6 | 1.92 | 3.73 | 3.21 | 1.66 | 3.32
51 | TAGCCTAGGTTATTGGGCCAGTATAGTACGCATC | 0.536 | 0.395 | 0.586 | -0.294 | 0.452 | 0.29 | -0.377 | -0.529
52 | TTACCCAGGTGAAGGTCGTTGATCCCTCTGTAGA | 1.33 | 0.65 | 0.626 | -0.428 | 1.31 | 1.91 | 0.888 | 1.26
53 | TCAGACAGGTGAAGGGAACTCAGGTACGCAGTCG | 0.93 | 0.546 | 0.498 | 1.36 | 0.877 | 0.891 | 0.717 | 0.463
54 | GCTGCTTGGTCAACTGATGGTCAGCTAAAGCTCG | 0.641 | 0.828 | 0.795 | 0.0652 | -0.182 | -0.283 | -0.699 | -1.25
55 | ACTAGCAGGGCAAGGGTCACTCAAGATTAGTCCG | 3.73 | 4.34 | 3.78 | 0.379 | 4.53 | 2.73 | -0.1 | 1.17
56 | CCTTACGGGCCAAGGTTATAGCACGGGTGGTACG | 0.655 | 0.306 | 0.628 | -1.14 | 0.273 | 0.713 | 0.104 | 0.207
